# Experimental data reported in the supplement of paper PMC11732987, “Enantioselective OTUD7B fragment discovery through chemoproteomics screening and high-throughput optimisation” (Communications Chemistry, 2025).
# Values without a mark were called inactive.
# Assays:
# Assay in all cases: log2 ratio of Biotin-Ahx-Ub-VS probe labelling (fragment/DMSO); higher = less target engagement (more negative = stronger competition), active = hit call of the paper (q ≤ 0.05, log2 ratio ≤ -1)
# Details in all cases: compound concentration: 200 uM; treatment time: 3 h
# OTUD6B = target: T1, OTUD6B (UniProt Q8N6M0)
# T1 sequence (whole entry): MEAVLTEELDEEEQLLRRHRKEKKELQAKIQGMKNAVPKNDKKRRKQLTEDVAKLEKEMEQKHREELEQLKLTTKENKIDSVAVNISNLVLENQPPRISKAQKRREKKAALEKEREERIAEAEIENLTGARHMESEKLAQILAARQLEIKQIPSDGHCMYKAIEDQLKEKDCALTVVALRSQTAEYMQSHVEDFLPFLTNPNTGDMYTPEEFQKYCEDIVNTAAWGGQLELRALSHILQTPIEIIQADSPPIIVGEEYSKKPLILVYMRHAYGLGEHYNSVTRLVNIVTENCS
# Summary of the method: (§1)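 Using Biotin-Ahx-Ub-VS at 0.5 µM final for 1 h, DUBs were labelled in HEK293T lysate (495 µg per sample) that had first been treated in triplicate with fragment at 200 µM or vehicle for 3 h. NeutrAvidin enrichment, LysC and trypsin digestion and diaPASEF LC-MS/MS followed. Spectronaut label-free quantities were global-median-normalised. Values are average log2 fragment/vehicle ratios by unpaired t-test, using proteins with ≥2 unique peptides.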
# OTUD7B = target: T2, OTUD7B (UniProt Q6GQQ9)
# T2 sequence (whole entry): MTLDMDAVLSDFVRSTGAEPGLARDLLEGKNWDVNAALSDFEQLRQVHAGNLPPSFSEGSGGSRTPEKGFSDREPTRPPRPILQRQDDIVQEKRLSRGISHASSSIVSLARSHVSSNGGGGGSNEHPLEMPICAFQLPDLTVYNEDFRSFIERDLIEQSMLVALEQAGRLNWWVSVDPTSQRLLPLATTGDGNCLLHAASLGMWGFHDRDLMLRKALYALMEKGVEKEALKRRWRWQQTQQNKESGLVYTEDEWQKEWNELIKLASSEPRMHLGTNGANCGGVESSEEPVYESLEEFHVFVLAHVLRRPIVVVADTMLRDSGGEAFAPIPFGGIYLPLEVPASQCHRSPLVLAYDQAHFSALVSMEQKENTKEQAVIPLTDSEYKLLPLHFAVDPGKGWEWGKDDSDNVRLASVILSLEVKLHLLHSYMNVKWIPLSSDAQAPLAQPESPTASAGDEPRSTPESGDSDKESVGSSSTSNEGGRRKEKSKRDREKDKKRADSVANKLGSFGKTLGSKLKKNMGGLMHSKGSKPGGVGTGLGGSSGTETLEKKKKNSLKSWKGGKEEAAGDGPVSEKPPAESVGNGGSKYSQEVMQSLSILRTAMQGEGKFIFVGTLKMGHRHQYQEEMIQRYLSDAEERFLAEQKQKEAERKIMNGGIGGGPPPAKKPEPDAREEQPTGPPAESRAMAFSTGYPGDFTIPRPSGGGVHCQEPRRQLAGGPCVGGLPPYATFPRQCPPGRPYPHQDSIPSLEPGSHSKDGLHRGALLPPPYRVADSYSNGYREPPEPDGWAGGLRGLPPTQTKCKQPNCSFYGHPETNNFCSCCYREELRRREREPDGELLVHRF
# Summary of the method: as §1
# PRPF8 = PRPF8 (UniProt Q6P2Q9)
# Summary of the method: as §1
# PSMD7 = target: T3, PSMD7 (UniProt P51665)
# T3 sequence (whole entry): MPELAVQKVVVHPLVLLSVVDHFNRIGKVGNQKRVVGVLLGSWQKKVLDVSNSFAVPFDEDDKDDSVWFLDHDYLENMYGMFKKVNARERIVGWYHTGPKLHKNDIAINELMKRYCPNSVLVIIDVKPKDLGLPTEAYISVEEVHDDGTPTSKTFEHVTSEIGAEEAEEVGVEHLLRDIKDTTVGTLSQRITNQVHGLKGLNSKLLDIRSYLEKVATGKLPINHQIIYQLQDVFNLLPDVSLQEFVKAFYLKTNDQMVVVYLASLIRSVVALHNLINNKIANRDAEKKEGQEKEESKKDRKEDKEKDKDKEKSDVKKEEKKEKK
# Summary of the method: as §1
# UCHL1 = UCHL1 (UniProt P09936)
# UCHL1, sequence (P09936 whole entry, looked up): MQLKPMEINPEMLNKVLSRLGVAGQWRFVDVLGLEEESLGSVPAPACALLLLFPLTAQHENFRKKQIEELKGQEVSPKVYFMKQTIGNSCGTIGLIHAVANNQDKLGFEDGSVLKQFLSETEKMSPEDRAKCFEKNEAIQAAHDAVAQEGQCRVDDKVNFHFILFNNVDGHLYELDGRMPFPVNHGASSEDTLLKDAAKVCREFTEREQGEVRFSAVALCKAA
# Summary of the method: as §1
# UCHL3 = target: T4, UCHL3 (UniProt P15374)
# T4 sequence (whole entry): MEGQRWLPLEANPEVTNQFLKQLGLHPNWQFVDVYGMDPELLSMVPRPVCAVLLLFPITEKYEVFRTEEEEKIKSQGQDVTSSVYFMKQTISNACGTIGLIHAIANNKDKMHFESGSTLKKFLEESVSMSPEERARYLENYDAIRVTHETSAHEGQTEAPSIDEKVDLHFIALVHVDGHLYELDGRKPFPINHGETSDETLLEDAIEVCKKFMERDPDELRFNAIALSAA
# Summary of the method: as §1
# UCHL5 = target: T5, UCHL5 (UniProt Q9Y5K5)
# T5 sequence (whole entry): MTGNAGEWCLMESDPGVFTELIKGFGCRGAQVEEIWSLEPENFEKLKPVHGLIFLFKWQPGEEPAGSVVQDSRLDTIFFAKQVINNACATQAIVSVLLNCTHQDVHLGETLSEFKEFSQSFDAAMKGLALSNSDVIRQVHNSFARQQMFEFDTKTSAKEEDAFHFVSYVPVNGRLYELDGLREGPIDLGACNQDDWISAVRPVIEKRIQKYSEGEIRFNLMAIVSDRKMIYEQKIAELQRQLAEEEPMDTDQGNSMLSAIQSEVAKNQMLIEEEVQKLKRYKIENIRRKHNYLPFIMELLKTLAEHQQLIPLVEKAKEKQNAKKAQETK
# Summary of the method: as §1
# USP10 = USP10 (UniProt Q14694)
# USP10, sequence (Q14694 whole entry): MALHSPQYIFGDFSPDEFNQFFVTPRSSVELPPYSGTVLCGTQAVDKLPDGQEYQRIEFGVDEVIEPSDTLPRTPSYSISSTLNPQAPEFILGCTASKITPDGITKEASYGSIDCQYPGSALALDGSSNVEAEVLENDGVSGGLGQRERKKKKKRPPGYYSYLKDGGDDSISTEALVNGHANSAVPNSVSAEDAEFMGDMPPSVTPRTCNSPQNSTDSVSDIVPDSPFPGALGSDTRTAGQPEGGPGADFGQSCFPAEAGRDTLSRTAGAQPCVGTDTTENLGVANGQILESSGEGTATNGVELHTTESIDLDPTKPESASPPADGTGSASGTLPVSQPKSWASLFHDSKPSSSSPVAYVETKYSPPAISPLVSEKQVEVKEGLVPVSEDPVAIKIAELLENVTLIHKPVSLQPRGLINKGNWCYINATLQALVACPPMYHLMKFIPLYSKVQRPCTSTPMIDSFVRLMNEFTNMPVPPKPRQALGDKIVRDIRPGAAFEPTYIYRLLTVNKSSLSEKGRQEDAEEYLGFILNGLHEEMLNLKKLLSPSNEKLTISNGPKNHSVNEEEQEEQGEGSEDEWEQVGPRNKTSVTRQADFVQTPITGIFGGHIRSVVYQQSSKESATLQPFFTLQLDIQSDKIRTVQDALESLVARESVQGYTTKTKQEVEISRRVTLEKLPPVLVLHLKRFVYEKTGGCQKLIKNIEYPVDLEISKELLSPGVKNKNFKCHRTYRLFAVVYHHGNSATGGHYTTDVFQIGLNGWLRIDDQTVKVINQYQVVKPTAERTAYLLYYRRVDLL
# Summary of the method: as §1
# USP15 = target: T6, USP15 (UniProt Q9Y4E8)
# T6 sequence (whole entry): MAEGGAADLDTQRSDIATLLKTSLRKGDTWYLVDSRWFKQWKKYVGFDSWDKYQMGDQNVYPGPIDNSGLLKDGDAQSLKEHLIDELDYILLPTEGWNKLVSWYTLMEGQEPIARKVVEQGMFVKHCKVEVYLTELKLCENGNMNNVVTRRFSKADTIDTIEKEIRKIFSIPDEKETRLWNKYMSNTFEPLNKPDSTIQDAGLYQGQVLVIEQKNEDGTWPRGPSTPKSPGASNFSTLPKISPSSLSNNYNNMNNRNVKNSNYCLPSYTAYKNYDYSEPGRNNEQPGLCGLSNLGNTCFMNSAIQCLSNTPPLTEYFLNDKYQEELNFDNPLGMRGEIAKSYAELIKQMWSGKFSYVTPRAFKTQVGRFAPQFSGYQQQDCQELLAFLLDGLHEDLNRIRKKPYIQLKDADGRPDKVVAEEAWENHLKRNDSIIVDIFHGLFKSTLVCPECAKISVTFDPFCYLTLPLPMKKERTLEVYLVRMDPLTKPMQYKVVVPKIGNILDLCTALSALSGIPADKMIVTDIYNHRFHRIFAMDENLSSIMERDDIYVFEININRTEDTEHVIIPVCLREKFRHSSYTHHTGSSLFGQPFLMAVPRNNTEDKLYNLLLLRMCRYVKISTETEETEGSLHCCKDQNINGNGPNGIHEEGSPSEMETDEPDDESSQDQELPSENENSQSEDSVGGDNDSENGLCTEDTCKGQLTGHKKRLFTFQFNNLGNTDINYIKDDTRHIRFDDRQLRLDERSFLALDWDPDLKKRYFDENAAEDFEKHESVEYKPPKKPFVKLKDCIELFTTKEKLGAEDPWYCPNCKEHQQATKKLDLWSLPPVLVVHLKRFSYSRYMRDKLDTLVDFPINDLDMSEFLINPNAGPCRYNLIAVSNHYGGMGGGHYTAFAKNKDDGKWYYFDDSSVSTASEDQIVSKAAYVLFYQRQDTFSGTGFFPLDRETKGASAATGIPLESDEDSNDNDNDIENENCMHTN
# Summary of the method: as §1
# USP16 = USP16 (UniProt Q9Y5T5)
# USP16, sequence (Q9Y5T5 whole entry, looked up): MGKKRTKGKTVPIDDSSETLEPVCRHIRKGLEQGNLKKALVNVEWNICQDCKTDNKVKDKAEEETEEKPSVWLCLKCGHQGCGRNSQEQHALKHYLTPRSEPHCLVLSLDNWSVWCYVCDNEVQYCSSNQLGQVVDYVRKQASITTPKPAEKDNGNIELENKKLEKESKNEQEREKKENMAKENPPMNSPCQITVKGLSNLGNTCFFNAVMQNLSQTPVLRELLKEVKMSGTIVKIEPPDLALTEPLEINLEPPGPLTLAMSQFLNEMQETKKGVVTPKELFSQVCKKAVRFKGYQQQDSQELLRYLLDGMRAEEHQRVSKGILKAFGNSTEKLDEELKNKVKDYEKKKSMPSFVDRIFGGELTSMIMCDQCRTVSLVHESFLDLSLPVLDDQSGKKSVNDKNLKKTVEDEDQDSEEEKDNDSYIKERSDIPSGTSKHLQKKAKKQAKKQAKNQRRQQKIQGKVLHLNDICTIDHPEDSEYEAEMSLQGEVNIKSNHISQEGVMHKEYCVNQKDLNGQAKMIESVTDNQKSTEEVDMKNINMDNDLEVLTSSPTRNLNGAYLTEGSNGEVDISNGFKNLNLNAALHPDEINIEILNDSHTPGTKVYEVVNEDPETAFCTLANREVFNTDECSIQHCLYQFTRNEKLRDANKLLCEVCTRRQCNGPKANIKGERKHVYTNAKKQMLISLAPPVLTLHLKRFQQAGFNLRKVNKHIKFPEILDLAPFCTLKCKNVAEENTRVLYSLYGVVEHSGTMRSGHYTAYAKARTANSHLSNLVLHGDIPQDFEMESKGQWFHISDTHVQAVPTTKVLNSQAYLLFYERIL
# Summary of the method: as §1
smiles,measurement,setting,value
O=C(CCl)N1CCCC2CCCCC21 (stereo not given),log2 ratio of Biotin-Ahx-Ub-VS probe labelling,OTUD6B,0.111
same,log2 ratio of Biotin-Ahx-Ub-VS probe labelling,OTUD7B,-0.246
same,log2 ratio of Biotin-Ahx-Ub-VS probe labelling,PRPF8,0.0617
same,log2 ratio of Biotin-Ahx-Ub-VS probe labelling,PSMD7,-0.09
same,log2 ratio of Biotin-Ahx-Ub-VS probe labelling,UCHL1,-1.06 (active)
same,log2 ratio of Biotin-Ahx-Ub-VS probe labelling,UCHL3,0.0783
same,log2 ratio of Biotin-Ahx-Ub-VS probe labelling,UCHL5,-0.193
same,log2 ratio of Biotin-Ahx-Ub-VS probe labelling,USP10,-0.167
same,log2 ratio of Biotin-Ahx-Ub-VS probe labelling,USP15,-0.1
same,log2 ratio of Biotin-Ahx-Ub-VS probe labelling,USP16,-0.257
